Nine molecules from PubChem BioAssay (NCATS) can be followed below.

The structures appear in SMILES notation. Values joined by “and” are separate entries in the source; they are usually repeats but may differ in a detail not shown here. Equal entries are not always repeated. Results filed as inconclusive are left out. Active and inactive are the calls of the source. Unless noted, the call rests on the fitted dose curve; in most records, active means well fitted curve in the direction sought with a large enough effect; inconclusive means small, poorly fitted or top-dose-only effect, or another doubt; inactive means no such curve, though single readings can be large; an effect the other way counts as inactive or inconclusive.

Assay [1] deals with Galactokinase (Homo sapiens) (UniProt P51570). The assay can be described thus: qHTS Validation Assay for Inhibitors of Human Galactokinase (GALK) (AID 493189). Further: 0% is about no effect. The method in brief: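 GALK (5 nM) with 35 uM ATP and 100 uM galactose in HEPES pH 8.0 with MgCl2, NaCl, DTT and BSA. Reaction ran 1 h at room temperature. Residual ATP read by Kinase-Glo Plus luminescence.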
Chain of Galactokinase (Homo sapiens) (P51570 whole entry, looked up): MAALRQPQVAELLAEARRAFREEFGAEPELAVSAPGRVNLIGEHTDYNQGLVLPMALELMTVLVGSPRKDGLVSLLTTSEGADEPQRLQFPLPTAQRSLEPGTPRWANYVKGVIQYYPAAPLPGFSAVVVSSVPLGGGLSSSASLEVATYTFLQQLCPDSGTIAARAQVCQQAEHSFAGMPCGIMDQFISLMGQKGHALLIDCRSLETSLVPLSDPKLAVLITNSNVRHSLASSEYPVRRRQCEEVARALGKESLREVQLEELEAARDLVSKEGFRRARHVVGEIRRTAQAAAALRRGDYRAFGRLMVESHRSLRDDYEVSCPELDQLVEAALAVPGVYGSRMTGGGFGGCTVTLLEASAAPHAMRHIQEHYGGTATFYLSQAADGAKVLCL
(qHTS replaces the single test concentration by a dilution series.)

Assay [2] can be described thus: Validation screen for small molecules that induce DNA re-replication in SW480 colon adenocarcinoma cells (AID 504364). Further: 0% is about no effect. An outline of the steps:
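Cells are treated 48 hr with test compound, stained 40 min with Hoechst at 37 C, and scanned for nuclear fluorescence; compounds inducing re-replication increase nuclei with elevated intensity.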

In assay [3] the target is Peptidyl-prolyl cis-trans isomerase NIMA-interacting 1 (Homo sapiens) (UniProt Q13526). Put plainly: qHTS Validation Assay to Find Inhibitors of Pin1 (AID 504536; active means well fitted inhibition curve with a large enough effect in the polarisation, with a control signal flat, not every such curve was filed as active; the % refers to the polarisation;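 further: 0% = full Pin1 enzyme wells and -100% = no-enzyme wells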). The method in brief: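 Fluorescence polarization competition: compounds (titration) displace HiFluor-488-labeled Pin1-1b peptide from Pin1 (0.3 uM final) in pH 7.5 HEPES buffer with DTT, 10 min at room temperature; %Activity normalized to no-enzyme wells, curves fitted.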
Chain of Peptidyl-prolyl cis-trans isomerase NIMA-interacting 1 (Homo sapiens) (Q13526 whole entry, looked up): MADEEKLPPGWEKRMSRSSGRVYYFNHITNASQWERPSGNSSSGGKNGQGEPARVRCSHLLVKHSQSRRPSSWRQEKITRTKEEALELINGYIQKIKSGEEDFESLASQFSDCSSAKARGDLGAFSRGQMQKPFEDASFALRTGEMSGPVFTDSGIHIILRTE

In assay [4] the target is Phosphoglycerate kinase, glycosomal (Trypanosoma brucei brucei) (UniProt P07378). The assay can be described thus: qHTS Validation Assay to Find Inhibitors of Phosphoglycerate Kinase (AID 504547).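 Further: control wells lack PGK and mark full inhibition.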 The method in brief: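 Inhibition of the enzyme is judged by a Kinase-Glo Plus luminescent signal following a one-hour incubation at room temperature. Because 1,3-BPG is unstable, it is made in situ by GAPDH at 100nM final; no-PGK wells define the baseline.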
Chain of Phosphoglycerate kinase, glycosomal (Trypanosoma brucei brucei) (P07378 whole entry, looked up): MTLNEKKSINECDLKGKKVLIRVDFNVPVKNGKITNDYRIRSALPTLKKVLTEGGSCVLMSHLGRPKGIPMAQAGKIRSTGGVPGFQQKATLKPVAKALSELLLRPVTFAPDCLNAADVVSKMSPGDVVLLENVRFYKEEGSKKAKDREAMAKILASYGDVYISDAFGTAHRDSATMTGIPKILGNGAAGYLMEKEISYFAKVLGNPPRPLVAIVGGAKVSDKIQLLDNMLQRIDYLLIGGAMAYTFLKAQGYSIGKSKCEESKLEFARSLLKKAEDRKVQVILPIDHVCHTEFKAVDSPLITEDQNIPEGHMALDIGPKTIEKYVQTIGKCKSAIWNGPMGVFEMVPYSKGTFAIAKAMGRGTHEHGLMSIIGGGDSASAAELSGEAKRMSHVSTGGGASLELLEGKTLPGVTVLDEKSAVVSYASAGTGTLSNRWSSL

Assay [5] concerns the target phosphoglycerate mutase (Leishmania major) (UniProt Q4Q090). Put plainly: qHTS Validation Assay to Find Inhibitors of Phosphoglycerate Mutase (AID 504548).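 Further: end-point luminescence from Kinase-GloPlus after the PGAM reaction; series mostly up to about 58 µM; on the % scale 0 is the no-effect control and ±100 the full control effect.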 The method in brief:
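Inhibition of L. major PGAM was assessed by Kinase-GloPlus luminescence following a 45-minute room-temperature reaction with enzyme at 1.25nM final.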

The target in assay [6] is Ubiquitin carboxyl-terminal hydrolase 1 (Homo sapiens) (UniProt O94782). Put plainly: Inhibitors of USP1/UAF1: Pilot qHTS (AID 504865).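 Further: rhodamine fluorescence freed from ubiquitin-rhodamine substrate followed over time; top concentration of the series differs between compounds; on the % scale 0 is the no-effect control and ±100 the full control effect; nearly all actives have a fitted effect of over 35% in size.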 The method in brief: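 USP1/UAF1 complex at 1 nM preincubated 15 min at room temperature with compound, then Ub-Rho substrate added at 150 nM final. Fluorescence (480/540 nm) read kinetically in 50 mM HEPES pH 7.8, 0.5 mM EDTA, 1 mM TCEP, 0.1 mg/ml BSA, 0.01% Tween-20.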
Chain of Ubiquitin carboxyl-terminal hydrolase 1 (Homo sapiens) (O94782 whole entry, looked up): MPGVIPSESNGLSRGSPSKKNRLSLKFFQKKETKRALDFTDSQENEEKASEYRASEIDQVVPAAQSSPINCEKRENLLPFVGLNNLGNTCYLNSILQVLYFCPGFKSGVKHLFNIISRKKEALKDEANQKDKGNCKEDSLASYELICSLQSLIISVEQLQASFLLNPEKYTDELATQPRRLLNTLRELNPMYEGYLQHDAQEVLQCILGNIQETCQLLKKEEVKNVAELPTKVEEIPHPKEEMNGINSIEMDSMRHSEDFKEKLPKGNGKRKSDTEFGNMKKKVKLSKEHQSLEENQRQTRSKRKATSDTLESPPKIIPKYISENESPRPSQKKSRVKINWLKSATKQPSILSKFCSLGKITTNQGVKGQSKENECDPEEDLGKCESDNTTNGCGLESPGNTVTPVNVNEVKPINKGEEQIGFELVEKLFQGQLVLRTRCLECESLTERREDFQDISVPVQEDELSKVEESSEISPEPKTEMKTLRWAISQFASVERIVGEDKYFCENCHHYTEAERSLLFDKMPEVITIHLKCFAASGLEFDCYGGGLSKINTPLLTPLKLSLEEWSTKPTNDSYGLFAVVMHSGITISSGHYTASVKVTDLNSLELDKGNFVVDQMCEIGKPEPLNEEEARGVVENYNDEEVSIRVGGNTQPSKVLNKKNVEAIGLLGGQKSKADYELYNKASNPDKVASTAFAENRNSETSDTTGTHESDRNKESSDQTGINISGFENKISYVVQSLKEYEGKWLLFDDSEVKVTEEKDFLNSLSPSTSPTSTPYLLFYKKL

Assay [7] is described as follows: qHTS for Inhibitors of ATXN expression: Validation of Cytotoxic Assay (AID 588349).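 Further: cells exposed to compound for 72 hr.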 Further: potency means the concentration at half of the fitted maximal effect. An outline of the steps:
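HEK293, compound dose series, 72 hr / 37 degrees C; viability via CellTiter Glo (intracellular ATP).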

Assay [8] is described as follows: qHTS for Inhibitors of ATXN expression: Validation (AID 588378). Further: nearly all actives have a fitted effect of over 75% in size. Further: potency means the concentration at half of the fitted maximal effect. An outline of the steps:
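HEK293 cells carrying ATXN2-firefly luciferase reporter, treated with compound 24 h at 37 °C. Viability read first by CellTiter-Fluor (405/525 nm), then reporter expression by Bright-Glo luminescence; controls were a known ATXN2 expression inhibitor and a luciferase inhibitor.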

Assay [9] has as its target Glucocorticoid receptor (Homo sapiens) (UniProt P04150). The assay can be described thus: qHTS assay for small molecule agonists of glucocorticoid receptor signaling (AID 588532; active means well fitted curve in the direction sought with a large enough effect in the signal ratio, with a control signal flat; the % refers to the signal ratio;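 further: 100% = dexamethasone at 0.1 µM and 0% = DMSO only wells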). The following applies: HeLa MMTV-bla, beta-lactamase ratio, agonist, 18 h; stronger effect = higher value; percent of dexamethasone control, DMSO zero. An outline of the steps: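 Agonist-mode qHTS: GRE-driven beta-lactamase in HeLa cells exposed 18 h to titrated compounds (up to 92 uM), then CCF4 ratio read after 2 h at RT; Hill-fitted EC50, efficacy relative to 0.1 uM dexamethasone.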

For assay [10] the target is unchanged. The assay can be described thus: qHTS assay for small molecule antagonists of glucocorticoid receptor signaling (AID 588533; active means well fitted inhibition curve with a large enough effect in the signal ratio, with a control signal flat, not every such curve was filed as active; the % refers to the signal ratio;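 further: cells stimulated with 2 nM dexamethasone as agonist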; further: potency means the concentration at half of the fitted maximal effect). The method in brief:
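Antagonist-mode qHTS: compound titrations added to GRE-bla HeLa cells, then dexamethasone 2 nM final; 18 h, 37 C. CCF4 FRET fluorescence normalized to dexamethasone and DMSO; IC50 from Hill fit.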

Assay [11] has as its target Peroxisome proliferator-activated receptor gamma (Homo sapiens) (UniProt P37231). The assay can be described thus: qHTS assay for small molecule antagonists of peroxisome proliferator-activated receptor gamma signaling (AID 588537; active means well fitted inhibition curve with a large enough effect in the signal ratio, with a control signal flat, not every such curve was filed as active; the % refers to the signal ratio; further: potency means the concentration at half of the fitted maximal effect). An outline of the steps:
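Inhibitors of agonist-stimulated UAS-bla reporter activity were sought in HEK293 cells; rosiglitazone (50 nM) defined full signal and DMSO baseline. Curves fitted to Hill model gave IC50 and efficacy.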

Assay [12] deals with Estrogen receptor (Homo sapiens) (UniProt P03372). Put plainly: qHTS assay for small molecule antagonists of estrogen receptor alpha signaling (AID 588513; active means well fitted curve in the direction sought with a large enough effect in the signal ratio, with a control signal flat, not every such curve was filed as active; the % refers to the signal ratio; further: on the % scale 0 is the no-effect control and ±100 the full control effect). The method in brief: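 ER-alpha-UAS-bla GripTite HEK 293 cells in 2% charcoal/dextran-treated FBS medium; compounds titrated (1:2, duplicate), then stimulated with 0.5 nM 17-beta-estradiol for 18 h at 37C. CCF4 beta-lactamase fluorescence; Hill-fit IC50 and efficacy.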
Chain of Estrogen receptor (Homo sapiens) (P03372 whole entry, looked up): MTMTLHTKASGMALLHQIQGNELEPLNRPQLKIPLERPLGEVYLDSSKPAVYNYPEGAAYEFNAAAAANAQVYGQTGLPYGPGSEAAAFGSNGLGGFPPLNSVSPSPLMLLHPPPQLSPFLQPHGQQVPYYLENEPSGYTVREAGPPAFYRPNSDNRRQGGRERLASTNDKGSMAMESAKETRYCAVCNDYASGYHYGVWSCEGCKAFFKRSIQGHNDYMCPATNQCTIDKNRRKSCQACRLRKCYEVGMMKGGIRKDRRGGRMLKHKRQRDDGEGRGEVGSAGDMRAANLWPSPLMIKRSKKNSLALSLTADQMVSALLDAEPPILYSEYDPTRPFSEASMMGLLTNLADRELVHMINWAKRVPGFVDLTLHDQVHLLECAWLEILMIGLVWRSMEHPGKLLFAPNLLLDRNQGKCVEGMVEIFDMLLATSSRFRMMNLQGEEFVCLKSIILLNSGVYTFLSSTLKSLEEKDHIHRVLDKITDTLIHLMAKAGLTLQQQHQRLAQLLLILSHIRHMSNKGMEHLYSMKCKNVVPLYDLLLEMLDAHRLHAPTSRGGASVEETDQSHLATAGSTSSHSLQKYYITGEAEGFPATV

Assay [13] has the same target. Put plainly: qHTS assay for small molecule agonists of estrogen receptor alpha signaling (AID 588514; calls by dose curve;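 further: 0% = vehicle only and 100% = reference agonist; nearly all actives have a fitted effect of over 70% in size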). An outline of the steps: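 Reporter-gene assay. […] controls beta-lactamase in HEK 293 GripTite cells; after 18 hrs with compound, CCF4 substrate is added for 2 hrs and fluorescence is read.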
For assay [14], the target named is Androgen receptor (Homo sapiens) (UniProt P10275). Put plainly: qHTS assay for small molecule agonists of androgen receptor signaling (AID 588515; active means well fitted curve in the direction sought with a large enough effect in the signal ratio, with a control signal flat; the % refers to the signal ratio; further: on the % scale 0 is the no-effect control and ±100 the full control effect). The following applies: AR-UAS-bla HEK293, beta-lactamase ratio, agonist 16 h; stronger effect = higher value. The method in brief:
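EC50 and efficacy came from Hill fits of titrations (up to 92 uM) normalized to 30 nM R1881 as 100% and DMSO as 0%. Compound exposure was 16 h at 37 C on AR-UAS-bla HEK293 cells, with a 405/460/530 nm CCF4 fluorescence read.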

For assay [15] the target is unchanged. The assay can be described thus: qHTS assay for small molecule antagonists of androgen receptor signaling (AID 588516; active means well fitted curve in the direction sought with a large enough effect in the signal ratio, with a control signal flat, not every such curve was filed as active; the % refers to the signal ratio; further: on the % scale 0 is the no-effect control and ±100 the full control effect). An outline of the steps:
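AR-UAS-bla GripTite HEK 293 cells (2000/well) treated with compound titrations plus 10 nM R1881 for 16 h at 37C. Beta-lactamase read by CCF4 FRET (460/530 nm); IC50 from Hill fits, normalized to R1881 and DMSO control wells.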

The target in assay [16] is Bile acid receptor (Homo sapiens) (UniProt Q96RI1). Put plainly: qHTS assay for small molecule antagonists of farnesoid X receptor signaling (AID 588526; calls by dose curve; further: on the % scale 0 is the no-effect control and ±100 the full control effect). An outline of the steps:
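Beta-lactamase reporter antagonist mode: HEK293T FXR-UAS-bla cells, titrated compound, CDCA stimulation, 16 h 37 C, CCF4 dye 2 h RT. Data normalized to CDCA 50 uM and DMSO; Hill-fit IC50.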

Assay [17] can be described thus: qHTS assay for small molecule antagonists of peroxisome proliferator-activated receptor delta signaling (AID 588535).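 Further: cells co-treated with a PPAR-delta agonist as stimulator during compound exposure.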 As to conditions: HEK293T PPARd-UAS-bla, beta-lactamase FRET ratio, 18 h; 460 nm channel. An outline of the steps:
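Cell-based beta-lactamase assay in antagonist mode: 4000 HEK293T PPAR-delta-UAS-bla cells per well, 5 hr preincubation then 18 hr compound incubation at 37 C. IC50 obtained by Hill equation fitting.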

In assay [18] the target is Peroxisome proliferator-activated receptor gamma (Homo sapiens) (UniProt P37231). The assay can be described thus: qHTS assay for small molecule agonists of peroxisome proliferator-activated receptor gamma signaling (AID 588536; active means well fitted curve in the direction sought with a large enough effect in the signal ratio, with a control signal flat, not every such curve was filed as active; the % refers to the signal ratio;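 further: 0% = DMSO basal wells and 100% = rosiglitazone at 2 µM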). An outline of the steps:
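HEK293 UAS-bla reporter line, 1% charcoal/dextran FBS; titration, 16 h, 37 C; CCF4 loading 2 h RT; fluorescence 460/530 nm. Normalized to rosiglitazone 2 uM = 100%, DMSO = 0%.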

The target of assay [19] is Vitamin D3 receptor (Homo sapiens) (UniProt P11473). Put plainly: qHTS assay for small molecule antagonists of vitamin D receptor signaling (AID 588541; calls by dose curve). An outline of the steps:
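Antagonist-mode beta-lactamase reporter assay: HEK293T VDR-UAS-bla cells were exposed to titrated compound alongside 1-alpha,25-dihydroxyvitamin D3 at 3 nM final for 16 h. Values were normalized to the 50 nM agonist control and DMSO basal, with IC50 and efficacy from Hill equation fits.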

Assay [20] has the same target. The assay can be described thus: qHTS assay for small molecule agonists of vitamin D receptor signaling (AID 588543; calls by dose curve;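 further: 0% = DMSO basal and 100% = reference agonist control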). The method in brief:
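VDR-UAS-bla HEK293T cells, 2000/well, 2% charcoal-stripped FBS; compound titration 16 h at 37 C; CCF4 beta-lactamase ratio read. Normalized to 50 nM 1-alpha,25-dihydroxyvitamin D3 (100%) and DMSO; Hill fit gives EC50, efficacy.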

Chain of Androgen receptor (Homo sapiens) (P10275 whole entry, looked up): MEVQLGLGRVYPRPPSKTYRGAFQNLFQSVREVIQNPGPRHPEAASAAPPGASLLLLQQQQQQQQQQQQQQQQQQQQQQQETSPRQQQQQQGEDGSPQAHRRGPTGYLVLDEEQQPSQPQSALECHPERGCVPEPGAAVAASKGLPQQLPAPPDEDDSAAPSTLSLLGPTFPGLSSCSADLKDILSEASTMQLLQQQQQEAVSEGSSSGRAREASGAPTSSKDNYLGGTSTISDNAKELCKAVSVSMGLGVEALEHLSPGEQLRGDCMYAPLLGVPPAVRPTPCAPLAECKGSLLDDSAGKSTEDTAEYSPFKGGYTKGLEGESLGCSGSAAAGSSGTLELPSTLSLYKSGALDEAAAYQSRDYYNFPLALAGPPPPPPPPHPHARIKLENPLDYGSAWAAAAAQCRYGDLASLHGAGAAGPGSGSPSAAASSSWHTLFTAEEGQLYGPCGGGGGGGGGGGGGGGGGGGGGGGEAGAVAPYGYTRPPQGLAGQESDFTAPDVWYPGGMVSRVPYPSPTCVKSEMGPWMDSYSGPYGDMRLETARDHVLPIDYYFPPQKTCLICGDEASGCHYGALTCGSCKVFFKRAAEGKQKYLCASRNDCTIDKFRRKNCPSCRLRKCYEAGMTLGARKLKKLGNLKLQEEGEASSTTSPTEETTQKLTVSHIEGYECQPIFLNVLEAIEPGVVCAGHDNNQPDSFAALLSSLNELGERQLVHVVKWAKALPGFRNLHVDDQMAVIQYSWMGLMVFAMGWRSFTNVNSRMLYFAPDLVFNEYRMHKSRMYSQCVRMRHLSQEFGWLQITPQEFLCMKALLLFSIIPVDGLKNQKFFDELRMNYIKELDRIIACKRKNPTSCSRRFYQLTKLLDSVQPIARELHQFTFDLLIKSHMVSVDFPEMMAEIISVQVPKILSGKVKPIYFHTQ
Chain of Glucocorticoid receptor (Homo sapiens) (P04150 whole entry, looked up): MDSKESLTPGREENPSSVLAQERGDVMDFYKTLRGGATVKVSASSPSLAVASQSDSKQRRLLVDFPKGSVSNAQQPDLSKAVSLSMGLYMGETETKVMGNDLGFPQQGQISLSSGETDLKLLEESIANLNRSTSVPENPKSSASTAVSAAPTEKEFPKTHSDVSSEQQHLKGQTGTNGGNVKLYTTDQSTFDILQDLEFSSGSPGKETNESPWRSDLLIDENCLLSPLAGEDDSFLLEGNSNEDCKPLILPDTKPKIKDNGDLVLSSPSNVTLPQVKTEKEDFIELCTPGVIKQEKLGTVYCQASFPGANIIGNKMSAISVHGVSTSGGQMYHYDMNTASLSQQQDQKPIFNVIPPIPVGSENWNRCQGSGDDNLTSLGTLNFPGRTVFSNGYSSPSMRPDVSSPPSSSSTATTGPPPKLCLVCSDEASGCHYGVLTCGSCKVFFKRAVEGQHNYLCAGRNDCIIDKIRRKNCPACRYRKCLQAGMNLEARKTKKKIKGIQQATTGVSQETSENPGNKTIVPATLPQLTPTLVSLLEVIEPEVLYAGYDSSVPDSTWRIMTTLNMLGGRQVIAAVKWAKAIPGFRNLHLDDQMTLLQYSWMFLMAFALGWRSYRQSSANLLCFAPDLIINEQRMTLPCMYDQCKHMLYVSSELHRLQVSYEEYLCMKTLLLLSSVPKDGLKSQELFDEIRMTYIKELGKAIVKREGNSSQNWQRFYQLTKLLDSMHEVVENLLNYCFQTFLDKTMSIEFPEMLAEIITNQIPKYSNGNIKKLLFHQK
Chain of Vitamin D3 receptor (Homo sapiens) (P11473 whole entry, looked up): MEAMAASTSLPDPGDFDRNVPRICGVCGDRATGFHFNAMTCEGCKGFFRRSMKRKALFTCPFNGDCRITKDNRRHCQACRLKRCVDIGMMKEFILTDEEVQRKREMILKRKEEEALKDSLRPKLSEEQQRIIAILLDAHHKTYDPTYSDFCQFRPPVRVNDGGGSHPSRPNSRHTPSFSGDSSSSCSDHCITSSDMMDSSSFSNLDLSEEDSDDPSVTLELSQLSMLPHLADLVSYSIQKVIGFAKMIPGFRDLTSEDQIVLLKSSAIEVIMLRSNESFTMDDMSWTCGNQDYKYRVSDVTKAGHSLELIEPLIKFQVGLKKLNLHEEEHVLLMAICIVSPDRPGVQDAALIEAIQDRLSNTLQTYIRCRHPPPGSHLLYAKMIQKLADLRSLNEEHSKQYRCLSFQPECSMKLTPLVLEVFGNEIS
Chain of Peroxisome proliferator-activated receptor gamma (Homo sapiens) (P37231 whole entry, looked up): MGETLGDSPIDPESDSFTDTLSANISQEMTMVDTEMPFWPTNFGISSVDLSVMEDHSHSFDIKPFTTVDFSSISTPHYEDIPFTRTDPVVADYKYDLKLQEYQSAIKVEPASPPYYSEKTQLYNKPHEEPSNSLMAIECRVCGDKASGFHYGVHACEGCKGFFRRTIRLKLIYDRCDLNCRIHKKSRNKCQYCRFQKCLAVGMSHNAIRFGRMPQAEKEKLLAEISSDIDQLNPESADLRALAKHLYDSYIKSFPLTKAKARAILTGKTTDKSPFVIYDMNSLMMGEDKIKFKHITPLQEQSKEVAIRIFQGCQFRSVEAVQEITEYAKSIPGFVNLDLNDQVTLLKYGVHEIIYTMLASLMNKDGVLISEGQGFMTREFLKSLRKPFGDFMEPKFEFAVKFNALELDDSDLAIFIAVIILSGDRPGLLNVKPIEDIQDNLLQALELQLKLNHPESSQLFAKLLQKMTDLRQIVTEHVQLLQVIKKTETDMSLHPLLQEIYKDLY

As for `CCN(CC)CCOC(=O)c1ccc(N)cc1`, the molecule was classed as inactive in assay [1], in assay [2], in assay [3], in assay [4] and in [5]. Besides, the Potency result in [6], in assay [7] and in assay [8] was “inactive” throughout.
With `Clc1ccc(Cn2c(CN3CCCC3)nc3ccccc32)cc1`, the result in [1], in assay [2], in assay [3], in assay [4] and in assay [5] was inactive. In addition, the Potency result in assay [7] and in assay [8] was “inactive” each time.
`NCCS`: the outcome in assay [1], in [2], in assay [3], in assay [4] and in [5] was inactive. In addition, the Potency result in assay [6], in assay [7] and in assay [8] was “inactive” in each case.
Take `COc1ccccc1N1CCN(CCCNc2cc(=O)n(C)c(=O)n2C)CC1`: the result in [1], in assay [2], in assay [3], in assay [4] and in assay [5] was inactive. The Potency result in assay [6], in [7] and in assay [8] was “inactive” in each case.
For the molecule `CC(C)NCC(O)COc1cccc2[nH]ccc12` (stereo not drawn), the result in assay [1], in assay [2], in assay [3], in assay [4] and in assay [5] was inactive. For the same molecule, the Potency result in [6], in [7] and in assay [8] was “inactive” throughout.
As to `CC/C(=C(\c1ccccc1)c1ccc(OCCN(C)C)cc1)c1ccccc1`, the call in assay [1], in assay [2], in assay [3], in assay [4] and in assay [5] was inactive. Besides, the figures for the Potency in assay [7] and in assay [8] were 25.1 µM (active) and 22.4 µM (active), respectively. Besides, the activation in assay [9] is 5.77% (inactive) and -2.85% (inactive). Besides, the Potency entry in assay [10] and in assay [11] was “inactive” each time.
As to `CC(C)(C)c1ccc(C(O)CCCN2CCC(C(O)(c3ccccc3)c3ccccc3)CC2)cc1` (stereo not drawn), the molecule was classed as inactive in assay [1], in assay [2], in [3], in [4] and in [5].
As to `CC(=O)c1ccc(S(=O)(=O)NC(=O)NC2CCCCC2)cc1`, the molecule was called inactive in [1], in assay [2], in [3], in assay [4], in [5] and in assay [13]. The molecule was classed as inactive in [15], in [16], in assay [18], in assay [19] and in assay [20]. For the same molecule, the Potency entry in assay [6], in assay [7], in [8], in [12], in [10] and in assay [11] was “inactive” throughout. Further, the activation is -0.897% (inactive) and 2.97% (inactive) in assay [14]; 9.83% (inactive) and -7.15% (inactive) in [9]. Further, in [17], the max response was 3.83% and 9.27%.
For `O=c1cc(-c2ccc(O)cc2)oc2cc(O)cc(O)c12`, the molecule was classed as inactive in assay [1], in assay [2], in assay [3] and in assay [4]. The Potency result in assay [6], in [7] and in assay [8] was “inactive” throughout. For the same molecule, the figures for the Potency in assay [10] and in assay [11] were 31.6 µM (active) and 44.7 µM (active), respectively.
